Results as given in PubChem BioAssay (NCATS).
Several values for one entry are separate records, joined by “and”; a condition that tells them apart may be missing. Equal entries are not always repeated. Inconclusive results are not listed. Where a call stands in place of a potency, no number is given. A number with no mark means an inactive call. Activity calls are given as the source filed them. Unless noted, the call rests on the fitted dose curve; in most records, active means well fitted curve in the direction sought with a large enough effect; inconclusive means small, poorly fitted or top-dose-only effect, or another doubt; inactive means no such curve, though single readings can be large; an effect the other way counts as inactive or inconclusive.

Tests used:
[1] = target: Calcium and integrin-binding protein 1 (Homo sapiens) (UniProt Q99828); assay: Primary qHTS for Identification of Calcium Integrin Binding Protein 1 (CIB1) Competitor (AID 1508620);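 further: GST tagged CIB1 binding a fluorescein labelled alphaIIb integrin peptide tracer; top concentration of the series differs between compounds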
Chain of Calcium and integrin-binding protein 1 (Homo sapiens) (Q99828 whole entry, looked up): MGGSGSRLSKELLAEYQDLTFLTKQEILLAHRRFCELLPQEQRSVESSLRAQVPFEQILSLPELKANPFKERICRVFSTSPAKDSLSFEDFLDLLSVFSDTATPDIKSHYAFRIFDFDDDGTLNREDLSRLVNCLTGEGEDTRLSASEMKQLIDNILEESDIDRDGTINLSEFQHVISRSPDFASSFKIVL
Summary of the method: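 Fluorescence polarization competition: CIB1-GST (1 uM final) preincubated with compound 15 min at room temperature, then FITC-labeled alphaIIb peptide (100 nM final) added for another 15 min. Polarization read at Ex 480/Em 540.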

[2] = Primary qHTS for small molecule stabilizers of the endoplasmic reticulum resident proteome: Secreted ER Calcium Modulated Protein (SERCaMP) assay (AID 1508630)
Summary of the method: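 GLuc-SERCaMP-expressing SH-SY5Y cells, pretreated 16 h with compound, are challenged with thapsigargin to empty ER calcium stores; after 4 h, coelenterazine is added directly to the medium and luminescence is imaged.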

[3] = A High-Content qHTS Against Drug Library for the Identification of Small Molecules that Inhibit DYT1 Early Onset Primary Dystonia-Associated Cell Pathology (AID 1645839; calls by dose curve; further: series mostly up to about 46 µM)
Summary of the method: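 Readout: %pathology, the punctate EGFP-TorsinA distribution from imaging, as the primary channel and cell count as the toxicity counterscreen. HEK293 Flp-In cells expressing delE TorsinA were induced with tetracycline and treated with compound for 48 h.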

[4] = target: Cytochrome P450 2C9 (Homo sapiens) (UniProt P11712); assay: Cytochrome P450 family 2 subfamily C member 9 (CYP2C9) small molecule antagonists: luciferase biochemical (cell-free) qHTS assay (AID 1645842; active means well fitted curve in the direction sought with a large enough effect in the repeat runs; an effect the other way counts as inactive or inconclusive; further: nearly all actives have a fitted effect of over 55% in size; further: potency means the concentration at half of the fitted maximal effect)
Chain of Cytochrome P450 2C9 (Homo sapiens) (P11712 whole entry, looked up): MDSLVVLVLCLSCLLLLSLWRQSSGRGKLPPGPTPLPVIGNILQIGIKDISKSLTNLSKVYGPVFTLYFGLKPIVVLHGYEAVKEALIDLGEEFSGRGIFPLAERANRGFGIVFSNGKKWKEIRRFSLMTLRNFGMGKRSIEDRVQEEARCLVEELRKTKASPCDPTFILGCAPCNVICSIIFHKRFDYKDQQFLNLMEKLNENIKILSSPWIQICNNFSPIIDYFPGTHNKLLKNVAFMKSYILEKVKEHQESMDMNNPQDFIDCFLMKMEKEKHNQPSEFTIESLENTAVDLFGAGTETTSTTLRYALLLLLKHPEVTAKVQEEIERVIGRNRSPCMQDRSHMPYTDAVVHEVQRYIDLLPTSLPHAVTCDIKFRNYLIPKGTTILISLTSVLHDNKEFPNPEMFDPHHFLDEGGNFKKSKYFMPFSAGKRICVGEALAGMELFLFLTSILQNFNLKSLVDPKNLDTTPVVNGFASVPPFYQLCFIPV
Summary of the method: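 Luminescence, after 20 min with luciferin detection reagent, reflected CYP2C9 turnover during a 1 h NADPH-driven reaction at 37C. Enzyme-substrate mix contained 0.4% bovine serum albumin and was preincubated with compound 10 min at room temperature.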

[5] = target: Cytochrome P450 2D6 (Homo sapiens) (UniProt P10635); assay: Cytochrome P450 family 2 subfamily D member 6 (CYP2D6) small molecule antagonists: luciferase biochemical (cell-free) qHTS assay (AID 1645840; active means well fitted curve in the direction sought with a large enough effect in the repeat runs; an effect the other way counts as inactive or inconclusive; further: nearly all actives have a fitted effect of over 55% in size; further: potency means the concentration at half of the fitted maximal effect)
Chain of Cytochrome P450 2D6 (Homo sapiens) (P10635 whole entry, looked up): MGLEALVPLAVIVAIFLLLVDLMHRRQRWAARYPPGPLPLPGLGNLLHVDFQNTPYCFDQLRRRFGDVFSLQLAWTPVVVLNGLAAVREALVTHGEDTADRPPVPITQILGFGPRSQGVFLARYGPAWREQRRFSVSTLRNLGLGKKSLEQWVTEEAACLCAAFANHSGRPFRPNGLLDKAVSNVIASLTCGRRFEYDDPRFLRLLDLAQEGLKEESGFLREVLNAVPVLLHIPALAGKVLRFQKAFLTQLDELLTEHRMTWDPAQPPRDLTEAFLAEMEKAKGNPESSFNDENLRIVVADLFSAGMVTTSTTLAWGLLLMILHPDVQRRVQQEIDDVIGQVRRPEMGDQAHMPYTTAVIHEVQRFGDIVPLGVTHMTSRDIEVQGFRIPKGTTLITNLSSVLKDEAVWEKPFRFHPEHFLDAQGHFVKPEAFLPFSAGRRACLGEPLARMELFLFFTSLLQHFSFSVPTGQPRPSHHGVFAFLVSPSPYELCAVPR
Summary of the method: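 P450-Glo luminescent screen: recombinant CYP2D6 enzyme–proluciferin substrate mix preincubated with compound 10 min at room temperature, then NADPH regeneration added for 1 h at room temperature. Detection reagent added for 20 min; luciferin light read as relative luminescence units.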

Papain (Carica papaya) = Papain (Carica papaya) (UniProt P00784); assay: Primary qHTS assay for inhibitors of the protease papain (AID 1645873);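 further: papain turnover of Z-FR-AMC read as the AMC fluorescence gain over 10 min; series mostly up to about 50 µM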
Chain of Papain (Carica papaya) (P00784 whole entry, looked up): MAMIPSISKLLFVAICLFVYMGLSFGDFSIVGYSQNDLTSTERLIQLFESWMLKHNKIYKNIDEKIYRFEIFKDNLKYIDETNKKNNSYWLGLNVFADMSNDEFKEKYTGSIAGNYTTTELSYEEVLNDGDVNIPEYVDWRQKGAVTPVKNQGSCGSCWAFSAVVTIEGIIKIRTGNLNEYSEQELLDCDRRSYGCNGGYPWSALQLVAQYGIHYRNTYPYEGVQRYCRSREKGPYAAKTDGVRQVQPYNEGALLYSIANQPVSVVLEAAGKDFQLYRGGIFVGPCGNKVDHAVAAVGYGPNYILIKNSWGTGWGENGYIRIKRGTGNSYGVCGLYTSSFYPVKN

[6] = target: Cytochrome P450 3A4 (Homo sapiens) (UniProt P08684); assay: Cytochrome P450 family 3 subfamily A member 4 (CYP3A4) small molecule antagonists: luciferase qHTS assay (AID 1645841; active means well fitted curve in the direction sought with a large enough effect in the repeat runs; an effect the other way counts as inactive or inconclusive; further: nearly all actives have a fitted effect of over 45% in size)
Chain of Cytochrome P450 3A4 (Homo sapiens) (P08684 whole entry, looked up): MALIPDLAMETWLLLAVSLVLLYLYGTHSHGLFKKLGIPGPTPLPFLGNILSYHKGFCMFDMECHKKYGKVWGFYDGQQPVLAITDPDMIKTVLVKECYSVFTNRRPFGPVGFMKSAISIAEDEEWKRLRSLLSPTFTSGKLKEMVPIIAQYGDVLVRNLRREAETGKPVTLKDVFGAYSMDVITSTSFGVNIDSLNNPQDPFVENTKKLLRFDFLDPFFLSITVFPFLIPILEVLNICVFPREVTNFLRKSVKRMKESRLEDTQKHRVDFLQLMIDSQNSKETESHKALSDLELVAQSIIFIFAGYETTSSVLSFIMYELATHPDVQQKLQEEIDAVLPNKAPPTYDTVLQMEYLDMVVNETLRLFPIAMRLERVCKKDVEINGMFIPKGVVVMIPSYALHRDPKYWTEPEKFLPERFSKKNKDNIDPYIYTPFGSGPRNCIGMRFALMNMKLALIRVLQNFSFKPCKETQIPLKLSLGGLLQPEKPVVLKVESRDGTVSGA
Summary of the method: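 P450-Glo CYP3A4 enzyme with proluciferin substrate was preincubated with DMSO-dissolved compounds for 10 min at room temperature. NADPH regeneration solution started a 1 h reaction. Detection reagent stopped it, and luminescence was read after 20 min.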

Row | Compound | Potency [1] | Potency [2] | Potency [3] | Potency [4] | Potency [5] | Potency (Papain (Carica papaya)) | outcome [6]
1 | Cc1ccc(Nc2nccc(N(C)c3ccc4c(C)n(C)nc4c3)n2)cc1S(N)(=O)=O | inactive | inactive | inactive | 15.5 µM (active) |  |  | 
2 | CCCCN(CCCC)CCC(O)c1cc2c(Cl)cc(Cl)cc2c2cc(C(F)(F)F)ccc12 (configuration not stated) | inactive | inactive |  | inactive | 0.55 µM (active) |  | 
3 | CC[C@]1(O)C[C@H]2CN(CCc3c([nH]c4ccccc34)[C@@](C(=O)OC)(c3cc4c(cc3OC)N(C=O)[C@H]3[C@@](O)(C(=O)OC)[C@H](OC(C)=O)[C@]5(CC)C=CCN6CC[C@]43[C@@H]65)C2)C1 | inactive | inactive | inactive | inactive |  |  | 
4 | O=c1ccc2ccc(O)c(O)c2o1 | inactive | inactive |  |  | inactive |  | 
5 | CC1(C)NC(=O)N(c2ccc([N+](=O)[O-])c(C(F)(F)F)c2)C1=O | inactive | inactive | inactive | 7.76 µM (active) and 6.01 µM (active) | inactive | inactive | 
6 | Nc1ccn([C@@H]2O[C@H](CO)[C@@H](O)C2O)c(=O)n1 (some centres not stated) | inactive | inactive |  |  | inactive |  | 
7 | CCOC(=O)c1c(C)n(C)c2ccc(O)cc12 | inactive | inactive | inactive | inactive |  |  | 
8 | CCOc1cc(CC(=O)N[C@@H](CC(C)C)c2ccccc2N2CCCCC2)ccc1C(=O)O | inactive | inactive |  | inactive | inactive |  | 
9 | C=C(c1ccc(C(=O)O)cc1)c1cc2c(cc1C)C(C)(C)CCC2(C)C | inactive | inactive |  |  | inactive |  | 
10 | Cc1cc(=O)c2c(O)c3c(O)cc(=O)c4c3c3c(cc(O)c1c23)C(C)(C)C=4O | inactive | inactive |  | inactive | inactive |  | inactive
11 | CNC[C@H](O)c1ccc(O)c(O)c1 | inactive | inactive | inactive | inactive |  | inactive | 
12 | Cc1nc(-c2ccc(OCC(C)C)c(C#N)c2)sc1C(=O)O | inactive | inactive |  |  | inactive |  | 
13 | COc1ccc(C2(C#N)CCC(C(=O)O)CC2)cc1OC1CCCC1 (configuration not stated) | inactive | inactive |  | inactive | inactive |  | 
14 | CCCS(=O)c1ccc2nc(NC(=O)OC)[nH]c2c1 (configuration not stated) | inactive | inactive |  | inactive |  |  | inactive
15 | CN(C)C(=O)[C@H](O)[C@H](Cc1ccccc1)NC(=O)c1cc2cc(Cl)ccc2[nH]1 | inactive | inactive |  |  |  | inactive | 
16 | COc1ccc2cc([C@H](C)C(=O)O)ccc2c1 | inactive |  | inactive |  |  | inactive | 
